The panel holds about 79,000 compounds, 15% with a hit somewhere; the sample as a whole holds those more often. Unmarked numbers belong to inactive results. Calls of active or inactive are those of the source. No stated cut-off is given here; in the data, active means growth inhibition above about 70%; inactive means the rest.

Assay [1] is described as follows: NCI Yeast Anticancer Drug Screen. Data for the rad50 strain (AID 155).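 Further: 0% = growth of vehicle-only cultures of the same strain.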 The conditions noted are these: S. cerevisiae rad50 strain growth inhibition, hits give high values. An outline of the steps: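 Readout: growth inhibition relative to vehicle-treated cultures. Compound exposure was carried out in a genetically defined yeast strain deficient in DNA damage repair.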

Assay [2] in a line: NCI Yeast Anticancer Drug Screen. Data for the mec2-1 strain (AID 157). The note with it: S. cerevisiae mec2-1 strain, hits give high values. The procedure, abridged: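 Each compound was tested on mec2-1 yeast, a strain altered in DNA damage repair or cell cycle control. Growth inhibition is reported relative to vehicle.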
Assay [3] is described as follows: NCI Yeast Anticancer Drug Screen. Data for the sgs1 mgt1 strain (AID 161).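 Further: 0% = growth of cultures given vehicle only.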 The note with it: S. cerevisiae sgs1 mgt1 strain, hits give high values. An outline of the steps: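 Mutant yeast exposed to compound; growth scored against vehicle-only wells.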
The nature of assay [4]: NCI Yeast Anticancer Drug Screen. Data for the cln2 rad14 strain (AID 165).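 Further: 0% = growth equal to vehicle treated cultures.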 The conditions noted are these: S. cerevisiae cln2 rad14 strain, hits give high values. An outline of the steps:
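Test compounds were added to cln2 rad14 yeast cultures; inhibition of growth was then determined by comparison with vehicle treatment.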

A short description of assay [5]: NCI Yeast Anticancer Drug Screen. Data for the bub3 strain (AID 167). The conditions noted are these: S. cerevisiae bub3 mutant strain, hits give high values. An outline of the steps: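 Readout: yeast growth inhibition, expressed relative to vehicle-only wells. The test organism is a mutant strain from a panel with lesions in DNA repair or checkpoint genes.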
Assay [6] in a line: NCI Yeast Anticancer Drug Screen. Data for the mlh1 rad18 strain (AID 175). The conditions noted are these: S. cerevisiae mlh1 rad18 strain growth inhibition, hits give high values. An outline of the steps: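 Inhibition values reflect reduced growth of mutant yeast versus vehicle-treated controls following compound exposure; the mutations affect DNA damage repair.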
Setting [7] is: at 5.0 µM (retest, dose inferred, filed as 0.5).
Setting [8] is: at 50.0 µM (retest, dose inferred, filed as 5.0).

As to `C=C(CSCCCCCCCCCCCC)C(=O)O`, the growth inhibition in assay [1] (setting [7]) is 98% (active); in assay [1] (setting [8]), 97% (active); in assay [1] (at 50.0 µM) it was 98.5% (active); in assay [2] (setting [7]), 99% (active); in assay [2] (setting [8]), 98% (active); in assay [2] (at 50.0 µM) it was 98.9% (active). The growth inhibition in assay [3] (setting [7]) was 98% (active); in assay [3] (setting [8]), 97% (active); in assay [3] (at 50.0 µM), 98.5% (active); in assay [4] (setting [7]) it was 98% (active); in assay [4] (setting [8]), 96% (active); in assay [4] (at 50.0 µM), 94.3% (active). In addition, the growth inhibition in assay [5] (setting [7]) is 98% (active); in assay [5] (setting [8]), 96% (active); in assay [5] (at 50.0 µM) it was 99.3% (active); in assay [6] (setting [7]) it was 99% (active); in assay [6] (setting [8]), 97% (active); in assay [6] (at 50.0 µM), 96.7% (active).

Regarding `Cc1cnc2cccc(Cl)c2c1Cl`, the growth inhibition is 3% in assay [1] (setting [7]); 27% in assay [1] (setting [8]); 80.8% (active) in assay [1] (at 50.0 µM); 17% in assay [2] (setting [7]); 11% in assay [2] (setting [8]); 28.4% in assay [2] (at 50.0 µM). The growth inhibition is 19% in assay [3] (setting [7]); 6% in assay [3] (setting [8]); 35.5% in assay [3] (at 50.0 µM); -42% in assay [4] (setting [7]); 4% in assay [4] (setting [8]); 34% in assay [4] (at 50.0 µM). Further, the growth inhibition in assay [5] (setting [7]) is -4%; in assay [5] (setting [8]) it was 14%; in assay [5] (at 50.0 µM) it was 27%; in assay [6] (setting [7]), -15%; in assay [6] (setting [8]) it was 31%; in assay [6] (at 50.0 µM) it was 20.6%.

As to `CC(=O)c1c(-c2ccco2)c(C#N)c(=S)n(C2OC(CO)C(O)C(O)C2O)c1-c1ccccc1` (stereo not given), the growth inhibition in assay [1] (setting [7]) is -9%; in assay [1] (setting [8]), 12%; in assay [1] (at 50.0 µM) it was 32.9%; in assay [2] (setting [7]), -4%; in assay [2] (setting [8]), 17%; in assay [2] (at 50.0 µM), 49.6%. The growth inhibition in assay [3] (setting [7]) was 0%; in assay [3] (setting [8]), 44%; in assay [3] (at 50.0 µM), 58.5%; in assay [4] (setting [7]), 14%; in assay [4] (setting [8]), 28%; in assay [4] (at 50.0 µM) it was 35.2%. Further, the growth inhibition in assay [5] (setting [7]) was 8%; in assay [5] (setting [8]), 20%; in assay [5] (at 50.0 µM), 50.8%; in assay [6] (setting [7]), -25%; in assay [6] (setting [8]) it was 45%; in assay [6] (at 50.0 µM) it was 62.6%.

Turning to `CC1N(O)C(c2ccccc2)C(c2ccccc2)=[N+]1[O-]` (stereo not given), the growth inhibition in assay [1] (setting [7]) was 16%; in assay [1] (setting [8]) it was 25%; in assay [1] (at 50.0 µM), -5.7%; in assay [2] (setting [7]), 11%; in assay [2] (setting [8]) it was 14%; in assay [2] (at 50.0 µM) it was -26.9%. Further, the growth inhibition in assay [3] (setting [7]) is 16%; in assay [3] (setting [8]), 26%; in assay [3] (at 50.0 µM), -20.4%; in assay [4] (setting [7]), 22%; in assay [4] (setting [8]), 17%; in assay [4] (at 50.0 µM) it was 8.8%. Moreover, the growth inhibition is 22% in assay [5] (setting [7]); 26% in assay [5] (setting [8]); -20.9% in assay [5] (at 50.0 µM); 13% in assay [6] (setting [7]); 22% in assay [6] (setting [8]); -37.4% in assay [6] (at 50.0 µM).

`COc1ccccc1NC(=O)CC(=O)N1N=C(C)C(N=Nc2ccc(I)cc2)C1=O` (stereo not given): the growth inhibition in assay [1] (setting [7]) is 5%; in assay [1] (setting [8]), 36%; in assay [1] (at 50.0 µM), 93% (active); in assay [2] (setting [7]), 6%; in assay [2] (setting [8]) it was 30%; in assay [2] (at 50.0 µM), 11.1%. For the same compound, the growth inhibition was 6% in assay [3] (setting [7]); 28% in assay [3] (setting [8]); 83.1% (active) in assay [3] (at 50.0 µM); 2% in assay [4] (setting [7]); 20% in assay [4] (setting [8]); -39.5% in assay [4] (at 50.0 µM). Moreover, the growth inhibition is 5% in assay [5] (setting [7]); 41% in assay [5] (setting [8]); 33% in assay [5] (at 50.0 µM); 2% in assay [6] (setting [7]); 41% in assay [6] (setting [8]); 85.6% (active) in assay [6] (at 50.0 µM).

With `Clc1cc2c(c3ncccc13)OCN(Cc1ccccc1)C2`, the growth inhibition is 16% in assay [1] (setting [7]); 76% (active) in assay [1] (setting [8]); 99.2% (active) in assay [1] (at 50.0 µM); 1% in assay [2] (setting [7]); 33% in assay [2] (setting [8]); 99.5% (active) in assay [2] (at 50.0 µM). The growth inhibition in assay [3] (setting [7]) is 14%; in assay [3] (setting [8]), 98% (active); in assay [3] (at 50.0 µM), 99.5% (active); in assay [4] (setting [7]), 9%; in assay [4] (setting [8]), 98% (active); in assay [4] (at 50.0 µM), 99.2% (active). Moreover, the growth inhibition in assay [5] (setting [7]) was -3%; in assay [5] (setting [8]) it was 99% (active); in assay [5] (at 50.0 µM), 99.4% (active); in assay [6] (setting [7]), 23%; in assay [6] (setting [8]), 99% (active); in assay [6] (at 50.0 µM), 99.3% (active).

As to `CCCNC(=O)N(CC(C)(C)C)S(=O)(=O)c1ccc(Cl)cc1`, the growth inhibition in assay [1] (setting [7]) is -4%; in assay [1] (setting [8]) it was -10%; in assay [1] (at 50.0 µM), 71.1% (active); in assay [2] (setting [7]), -2%; in assay [2] (setting [8]), -10%; in assay [2] (at 50.0 µM), 93.1% (active). The growth inhibition is -2% in assay [3] (setting [7]); 0% in assay [3] (setting [8]); 68.3% in assay [3] (at 50.0 µM); -4% in assay [4] (setting [7]); -17% in assay [4] (setting [8]); 86.8% (active) in assay [4] (at 50.0 µM). In addition, the growth inhibition in assay [5] (setting [7]) is 7%; in assay [5] (setting [8]), 27%; in assay [5] (at 50.0 µM), 99.5% (active); in assay [6] (setting [7]), -5%; in assay [6] (setting [8]), -97%; in assay [6] (at 50.0 µM), 36.2%.

Turning to `CC(C)N=Cc1cc(Br)cc(Br)c1O.CC(C)N=Cc1cc(Br)cc(Br)c1O.[Co]`, the growth inhibition is 93% (active) in assay [1] (setting [7]); 99% (active) in assay [1] (setting [8]); 92% (active) in assay [1] (at 50.0 µM); 54% in assay [2] (setting [7]); 99% (active) in assay [2] (setting [8]); 90.6% (active) in assay [2] (at 50.0 µM). Further, the growth inhibition in assay [3] (setting [7]) is 87% (active); in assay [3] (setting [8]), 99% (active); in assay [3] (at 50.0 µM) it was 98% (active); in assay [4] (setting [7]) it was 88% (active); in assay [4] (setting [8]), 99% (active); in assay [4] (at 50.0 µM), 65%. The growth inhibition is 98% (active) in assay [5] (setting [7]); 99% (active) in assay [5] (setting [8]); 86.3% (active) in assay [5] (at 50.0 µM); 98% (active) in assay [6] (setting [7]); 99% (active) in assay [6] (setting [8]); 88.7% (active) in assay [6] (at 50.0 µM).

For the compound `Cc1ccc(S(=O)(=O)NCCSCCSCCNS(=O)(=O)c2ccc(C)cc2)cc1`, the growth inhibition in assay [1] (setting [7]) is -1%; in assay [1] (setting [8]), -7%; in assay [1] (at 50.0 µM), 55.4%; in assay [2] (setting [7]) it was -2%; in assay [2] (setting [8]), -8%; in assay [2] (at 50.0 µM), 92.2% (active). The growth inhibition in assay [3] (setting [7]) is -2%; in assay [3] (setting [8]), 1%; in assay [3] (at 50.0 µM), 50.5%; in assay [4] (setting [7]) it was -3%; in assay [4] (setting [8]), -5%; in assay [4] (at 50.0 µM), 86.9% (active). The growth inhibition was 0% in assay [5] (setting [7]); -1% in assay [5] (setting [8]); 94.6% (active) in assay [5] (at 50.0 µM); -2% in assay [6] (setting [7]); -2% in assay [6] (setting [8]); 55.2% in assay [6] (at 50.0 µM).

`CC(C)=CCc1ccc(O)cc1`: the growth inhibition in assay [1] (setting [7]) is -24%; in assay [1] (setting [8]), 97% (active); in assay [1] (at 50.0 µM) it was -3.15%; in assay [2] (setting [7]), 5%; in assay [2] (setting [8]), 98% (active); in assay [2] (at 50.0 µM) it was 25.1%. Also, the growth inhibition in assay [3] (setting [7]) is -13%; in assay [3] (setting [8]), 98% (active); in assay [3] (at 50.0 µM), -24.1%; in assay [4] (setting [7]) it was 5%; in assay [4] (setting [8]) it was 96% (active); in assay [4] (at 50.0 µM), 34.8%. For the same compound, the growth inhibition in assay [5] (setting [7]) was -10%; in assay [5] (setting [8]) it was 99% (active); in assay [5] (at 50.0 µM), 53.9%; in assay [6] (setting [7]), 1%; in assay [6] (setting [8]) it was 97% (active); in assay [6] (at 50.0 µM) it was 1.75%.

Values taken from PubChem BioAssay (NCI).
